For 34 compounds, inhibition results are on record in ChEMBL document CHEMBL1961873, “Compounds: GSK PKIS; Assays: Nanosyn kinase panel” (2012).

In one test the target is Tyrosine-protein kinase Srms (Homo sapiens) (UniProt Q9H3Y6). The conditions noted are these: at 1 µM.
Chain of Tyrosine-protein kinase Srms (Homo sapiens) (Q9H3Y6 whole entry): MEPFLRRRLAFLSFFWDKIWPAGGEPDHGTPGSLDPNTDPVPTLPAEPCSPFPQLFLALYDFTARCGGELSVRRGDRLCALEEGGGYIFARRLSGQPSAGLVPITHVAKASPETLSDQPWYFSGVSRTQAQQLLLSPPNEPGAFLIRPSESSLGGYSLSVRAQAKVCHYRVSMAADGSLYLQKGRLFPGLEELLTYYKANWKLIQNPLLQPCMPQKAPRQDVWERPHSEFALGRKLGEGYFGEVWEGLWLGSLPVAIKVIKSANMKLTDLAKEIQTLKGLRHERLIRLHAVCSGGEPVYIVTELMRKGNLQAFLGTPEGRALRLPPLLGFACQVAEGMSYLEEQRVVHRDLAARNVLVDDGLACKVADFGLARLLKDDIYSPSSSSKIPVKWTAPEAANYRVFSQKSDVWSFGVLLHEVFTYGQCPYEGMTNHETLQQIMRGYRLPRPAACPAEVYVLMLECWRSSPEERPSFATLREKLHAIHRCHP
The term inhibition denotes the drop in the measured response relative to a control, in per cent. On to `COc1cc(/C=N/Nc2ncnc3c2cnn3C(C)C)ccc1O`, for which the inhibition is 4.98%. Same read-out and setting: the value for `COC(=O)c1cncc(/C=C/c2c(C)cc(O)cc2C)c1` was 12.7%.

Turning to `COc1cc2ncn(-c3cc(OCc4ccccc4S(C)(=O)=O)c(C#N)s3)c2cc1OC`, the inhibition was found to be 26.9%. On the same count and under the same terms, the value for `Cc1ccc2c(-c3ccnc(Nc4ccc5c(c4)OCCO5)n3)c(-c3ccc(C(F)(F)F)cc3)nn2n1` was 0.07%; that for `Cc1ccc(Nc2ccnc(Nc3cccc(C(N)=O)c3)n2)cc1O` was 41%.

The next test addresses Tyrosine-protein kinase SYK (Homo sapiens) (UniProt P43405). The conditions noted are these: at 0.1 µM.
`[O-][S+]1CCN(Cc2ccc(-c3ccc4ncnc(Nc5ccc(OCc6ccccc6)c(Cl)c5)c4c3)o2)CC1`: the inhibition came out at 1.18%. The same measure, in the same setting: the value for `C[C@@H](Oc1cc(-n2cnc3ccc(OCC4CCN(C)CC4)cc32)sc1C(N)=O)c1ccccc1C(F)(F)F` was 0.48%.

Take `O=S(=O)(CCOCc1ccc(-c2ccc3ncnc(Nc4ccc(OCc5cccc(F)c5)c(Cl)c4)c3c2)o1)c1ccccc1`: the inhibition worked out at 1.93%.

As to `CCn1c(-c2nonc2N)nc2ccc(F)cc21`, the inhibition turned out to be 3.17%. For the compound `CC(C)c1ccc(Nc2nccc(-c3cnn4ncccc34)n2)cc1`, the inhibition was -6.64%. On the same count and under the same terms, the value for `CN(c1ccc(NC(=O)Nc2ccc(OC(F)(F)F)cc2)cc1)c1ccnc(Nc2cccc(S(N)(=O)=O)c2)n1` was -1.49%; that for `NS(=O)(=O)c1ccc(N/N=C2\C(=O)Nc3ccc(Cl)cc32)cc1` was -0.57%; that for `COc1cccc(-n2ncc3c(N/N=C/c4ccc(S(C)(=O)=O)cc4)ncnc32)c1` was -2.46%.

`CC(C)c1ccc2c(c1)NC(=O)/C2=N/Nc1ccc(S(N)(=O)=O)cc1`: the inhibition is 1.61%. Consider `Cc1cc(Cl)cc2c1NC(=O)C2=NNc1ccc(S(N)(=O)=O)cc1`, for which the inhibition was -4.26%. Regarding `c1ccc(Cc2nc3ccc(Nc4ncnc5ccccc45)cc3[nH]2)cc1`, the inhibition was 8.94%. As for `N#Cc1c(NC(=O)c2ccccc2F)sc2c1CCCC2`, the inhibition was found to be 0.7%. Take `CN(C)c1cc2c(Nc3ccc4c(cnn4Cc4ccccc4)c3)ncnc2cn1`: the inhibition stood at 0.89%. Regarding `Nc1nccc(-c2c(-c3ccc(F)cc3)ncn2CCCN2CCOCC2)n1`, the inhibition is -6.28%.

`Cc1ccc(NC(=O)CC2CC2)cc1-c1ccc(C(=O)NCC2CC2)cc1`: the inhibition was -2.32%. Still for that read-out and setting: the value for `CCn1c(-c2nonc2N)nc2c(C#CC(C)(C)O)nc(OCCNC)cc21` was 1.27%. Turning to `Oc1cccc(-c2nc(-c3ccccc3)[nH]c2-c2ccncc2)c1`, the inhibition is -2.15%. The same measure, in the same setting: the value for `Nc1ccc(C#Cc2cncnc2Nc2ccc(OCc3cccc(F)c3)c(Cl)c2)cc1` was -0.35%; that for `NS(=O)(=O)c1ccc(NC=C2C(=O)Nc3ccc4ncsc4c32)cc1` was -8.02%. In the case of `NS(=O)(=O)c1ccc(-c2cc3ccncc3cc2OCc2ccccc2)cc1`, the inhibition came out at 2.96%. Still for that read-out and setting: the value for `Cc1cc(O)cc(C)c1/C=C/c1cncc(C(=O)N(C)C)c1` was -1.67%; that for `c1ccc(Nc2ncc(-c3ccccc3)o2)cc1` was 1.8%; that for `COc1cccc(-n2nc(C)c3c(N/N=C(\C)c4ccncc4)ncnc32)c1` was 1.37%.

For `NC(=O)c1sc(-n2cnc3ccccc32)cc1OCc1ccccc1Br`, the inhibition came to 0.26%. For `CCOc1nccc2c1nc(-c1nonc1N)n2CC`, the inhibition turned out to be 1.77%.

In the case of `CN(C)CCCn1c(-c2nonc2N)nc2cnccc21`, the inhibition was -4.3%. Still for that read-out and setting: with `NC(=O)c1cccc(Nc2nccc(Nc3cccc(F)c3)n2)c1` the figure was 0.43%.

Take `COC(=O)c1ccc2c(c1)C(=Cc1cc(Br)c(O)c(Br)c1)C(=O)N2`: the inhibition amounted to 0.74%. `FC(F)(F)c1ccc(-c2nn3ncccc3c2-c2ccnc(Nc3ccc4c(c3)OCCO4)n2)cc1`: the inhibition worked out at 3.37%. On to `COc1cc(/C=N/Nc2ncnc3c2cnn3C(C)C)ccc1O`, for which the inhibition was -1.05%. Same read-out and setting: with `COC(=O)c1cncc(/C=C/c2c(C)cc(O)cc2C)c1` the figure was -5.74%; with `COc1cc2ncn(-c3cc(OCc4ccccc4S(C)(=O)=O)c(C#N)s3)c2cc1OC`, -8.27%. Still for that read-out and setting: with `Cc1ccc2c(-c3ccnc(Nc4ccc5c(c4)OCCO5)n3)c(-c3ccc(C(F)(F)F)cc3)nn2n1` the figure was -0.8%; with `Cc1ccc(Nc2ccnc(Nc3cccc(C(N)=O)c3)n2)cc1O`, -7.65%.
